12-LOX inh: ALOX12 (human) lipoxygenase inhibition. purified 12hLO, xylenol orange hydroperoxide absorbance. Potency, µM (top dose mostly 108 µM), actives largely listed as inhibitors. actives 1.1% (n = 580,000)
Target sequence (P18054 whole entry, looked up): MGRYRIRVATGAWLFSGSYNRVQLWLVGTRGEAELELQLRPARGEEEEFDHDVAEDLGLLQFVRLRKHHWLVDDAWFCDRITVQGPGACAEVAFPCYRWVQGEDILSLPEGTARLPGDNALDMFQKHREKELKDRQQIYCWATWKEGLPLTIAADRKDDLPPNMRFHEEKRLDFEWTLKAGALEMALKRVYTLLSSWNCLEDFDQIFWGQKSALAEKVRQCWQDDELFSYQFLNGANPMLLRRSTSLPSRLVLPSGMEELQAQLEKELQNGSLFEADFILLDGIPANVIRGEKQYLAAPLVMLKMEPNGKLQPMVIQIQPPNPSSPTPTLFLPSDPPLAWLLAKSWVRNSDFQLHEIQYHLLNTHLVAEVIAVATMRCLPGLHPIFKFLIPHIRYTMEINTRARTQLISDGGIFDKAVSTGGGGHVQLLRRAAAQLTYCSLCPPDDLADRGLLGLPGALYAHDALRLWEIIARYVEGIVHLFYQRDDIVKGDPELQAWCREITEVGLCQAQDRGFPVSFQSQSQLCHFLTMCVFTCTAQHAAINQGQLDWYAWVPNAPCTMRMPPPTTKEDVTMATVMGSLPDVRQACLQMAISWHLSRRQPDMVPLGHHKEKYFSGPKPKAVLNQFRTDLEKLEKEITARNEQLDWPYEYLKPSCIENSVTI
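Purified human 12hLO at 150 nM in 25 mM Hepes, 0.01% Triton X-100, pH 7.0, preincubated 15 min at room temperature with compound. Reaction started with 40 uM arachidonic acid, 30 min at room temperature. Hydroperoxide measured by Fe-xylenol orange, 573/405 nm absorbance ratio.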
ATXN viability: cell viability loss in ATXN counter-screen. S2 cells (HEK-293 line with an ATXN2-luciferase reporter) viability, CellTiter-Fluor protease fluorescence, 24 h. Potency, µM (highest dose often 56.7 µM), actives largely listed as cytotoxic. actives 0.49% (n = 400,000); note: nearly all actives have a fitted effect of over 40% in size
HepG2 tox: counter-screen for TGF-b inhibitors: cytotoxicity in HepG2 cells. Potency, µM (series often up to 46.1 µM), hits mostly cytotoxic. HepG2 CAGA-GFP viability, ATP luminescence, 18 h. actives 0.76% (n = 410,000)
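HepG2 CAGA-GFP cells (1000/well, DMEM with 1% FBS) received compound, then TGF-beta at 500 pg/mL final, and were incubated 18 hours at 37 degrees C. Viability was read by CellTiter-Glo luminescence. Media-only wells were set as complete cell-killing and DMSO as no toxicity.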
ATXN2 expr inh: reduces ATXN2 reporter expression in HEK-293 cells; actives 0.72% (n = 360,000); Potency, µM (titrated, usually from 57 µM), usual class: inhibitors; AID 1745845; HEK-293 ATXN2-luciferase reporter, luminescence, 24 h; note: nearly all actives have a fitted effect of over 55% in size
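ATXN2-luciferase reporter cells (luciferase flanked by upstream and downstream ATXN2 gene portions) were treated 24 h at 37 °C with compounds at up to 57 uM. SteadyGlo luminescence gave expression; GF-AFC fluorescence gave viability.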
TGFb inhibitor: inhibitors of TGF-b signaling | HepG2 CAGA-GFP TGF-b/SMAD3 reporter, GFP fluorescence, 18 h; TGF-beta stimulated, 500 pg/mL final | Potency, µM (highest dose often 46.1 µM), usual class: inhibitors | actives 1.2% (n = 410,000) | AID 588855; note: nearly all actives have a fitted effect of over 65% in size
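TGF-beta reporter screen: HEPG2 CAGA-GFP, 1% FBS, 500 pg/mL TGF-beta final, 18 h; per-cell GFP summed per well; curves fitted and categorized by class.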
Numbers stand for hits; – = inactive; ? = inconclusive; · = not tested or not shown; ! = not confirmed by another sample; [ ] = dose if it differs, or a comment. A selection: hits, their analogues and other compounds. The true share with any hit is near 2.7%. Calls come from the whole dose curve; as a rule, active = well fitted curve in the direction sought with a large enough effect; inconclusive = small, poorly fitted or top-dose-only effect, or another doubt; inactive = no such curve, though single readings can be large; an effect the other way counts as inactive or inconclusive.

SMILES | 12-LOX inh | ATXN viability | HepG2 tox | ATXN2 expr inh | TGFb inhibitor
COc1cccc(C(=O)C(C#N)=C(SC)SC)c1 | – | · | 10µM | · | ?
CCCC[n+]1c(NCc2cc(Br)cc(Br)c2[O-])[nH]c2ccccc21 | – | · | · | · | ·
CC(CN1CCN(CCOCCO)CC1)CN1c2ccccc2Sc2ccc(Cl)cc21 (stereo not given) | – | ? | 13µM | · | ?
CCC(=O)Nc1ccc(N2CCN(C(=O)c3ccccc3C)CC2)cc1 | ? | – | – | – | –
Cc1cc(C)c2c(=O)n3c(nc2c1)C(Cc1ccccc1)NC(=O)c1cccnc1-3 (stereo not given) | ? | 10µM | – | – | ?
O=C(c1cc2ccccc2oc1=O)N1CCN(Cc2cccc(Cl)c2)CC1 | – | · | · | · | ·
O=C(C#Cc1ccccc1)c1ccccc1 | – | ? | 12.6µM | · | 10µM
O=C(NCCO)c1nc(-c2ccc(COc3ccc4c(c3)OCO4)cc2)no1 | – | · | · | · | ·
O=C(NC1CCCCC1)N[C@H]1CO[C@H]2[C@@H]1OC[C@@H]2n1nnnc1-c1ccc2c(c1)OCO2 | 44.7µM | · | · | · | ·
Nc1ccc([N+](=O)[O-])cc1NS(=O)(=O)c1ccc2ccccc2c1 | – | · | · | · | ·
COc1ccc(S(=O)(=O)N2CCN(Cc3ccccc3)CC2)c(C)c1 | – | – | – | · | –
CC1CCCN(c2nnc(NC(=O)Nc3ccc4c(c3)OCCO4)s2)C1 (stereo not given) | – | · | · | · | ·
COc1ccccc1C(=O)N1CCN(c2oc(-c3cccc(Cl)c3)nc2C#N)CC1 | – | · | · | · | ·
O=C1C(Cl)=C(N2CCC(C(=O)O)CC2)C(=O)c2ccccc21 | · | – | – | 25µM | ?
O=C(c1cccc(Cl)c1)N1CCN(c2ccc3c(c2)C2CC3CCN2C(=O)OCc2ccccc2)CC1 (stereo not given) | ? | ? | – | – | 11µM
CC(=O)Nc1ccccc1NC(=O)CN(C)S(=O)(=O)c1ccc(C)cc1 | – | – | – | – | –
COc1cc2c(Oc3ccc4[nH]c(C)cc4c3F)ncnc2cc1OCCCN1CCCC1 | – | · | · | 34µM | ·
CC(C)CC(NC(=O)OCc1ccccc1)C(=O)NC(Cc1ccccc1)C(=O)CCl (stereo not given) | – | · | – | ? | 10µM
CCC(C)S(=O)(=O)c1oc(-c2ccc(F)cc2)nc1S(=O)(=O)c1ccc(F)cc1 (stereo not given) | – | · | 3.5µM | · | ?
COc1ccc(C2CC(c3cccc(F)c3)=NN2c2ccc(S(N)(=O)=O)cc2)cc1 (stereo not given) | 32µM | · | – | ? | 11µM
Cc1ccc(C(OCC(C)(C)C[N+](C)(C)C)c2ccccc2)cc1 (stereo not given) | 45µM | – | – | – | –
CCCCOC(=O)COc1ccc2c(C)c(CCC)c(=O)oc2c1 | – | · | · | · | ·
COc1cc(OC)cc(C2=Cc3ccc(OC)cc3C(CC(C)=O)N2c2ccc(C#CC3(O)CCCCC3)cc2)c1 (stereo not given) | ? | ? | · | – | ·
CC(=O)Nc1n[nH]c(=S)s1 | – | – | – | – | –
Cc1ccccc1C1C(C#N)=C(N)Oc2c1oc(CO)cc2=O (stereo not given) | – | · | · | · | ·
SMILES | 12-LOX inh | ATXN viability | HepG2 tox | ATXN2 expr inh | TGFb inhibitor
CCc1ccc(C(=O)COC(=O)Cc2cccc3ccccc23)cc1 | – | · | · | · | ·
CCC(COC)Oc1cc(NCc2ccccc2)c2ncn(C(C)C)c2c1 (stereo not given) | – | 22µM | – | – | ?
COc1c(C)cnc(Cn2cnc3c(Cl)nc(N)nc32)c1C | – | · | · | 0.19µM | ·
Cn1c(CCNC(=O)c2cccc(F)c2)nc2cc(NC(=O)C3CCCO3)ccc21 (stereo not given) | – | · | · | · | ·
CCCc1noc(-c2ccn3c(CNC(=O)Cc4ccccc4OC)nnc3c2)n1 | 50µM | · | · | · | ·
Cc1[nH]c2ccccc2c1/C=C(\C#N)C(=O)NC1CC1 | ? | – | – | – | –
O=C1N/C(=N/N=C/c2ccc(O)cc2)SC1Cc1ccccc1 (stereo not given) | – | – | – | – | –
COCC(=O)NC[C@@H]1C=C(C)[C@H](Cc2nc3ccccc3n2C)C[C@H]1C(C)C | – | · | · | · | ·
O=C(c1ccccc1)c1nn(-c2ccccc2)c(=O)cc1C(F)(F)F | – | – | – | ? | –
CCCCC[C@H]1CN(Cc2ccccc2)C(=O)[C@@H]1CC(=O)NCc1ccccc1 | – | ? | 14.1µM! | ? | 17.8µM
COc1cc(COC(=O)c2ccc(S(=O)(=O)N3CCOCC3)cc2)ccc1OC(F)F | – | · | · | · | ·
CCCCS(=O)(=O)c1oc(-c2cccs2)nc1S(=O)(=O)c1ccc(F)cc1 | – | · | 5.6µM | · | 5µM
O=C1c2ccccc2-c2onc3c(NCCO)cc(NC4CCCCC4)c1c23 | – | ? | – | ? | 11µM
COCCCOc1cc(NCc2ccccc2)c2ncn(C(C)C)c2c1 | – | – | – | – | –
Cn1nc(C(=O)N(Cc2ccc3c(c2)OCO3)C2CCCC2)c2ccccc2c1=O | – | · | · | · | ·
CC(C)(C)C(=O)Nc1ccc(NC(=O)C2CCCC2)cc1 | – | · | · | · | ·
COc1ccc(S(=O)(=O)NCc2cccnc2)cc1Br | – | ? | 7.1µM | · | –
COc1ccc(C(=O)NC(=S)Nc2ccc(N3CCOCC3)cc2)cc1Cl | 15.8µM | – | – | – | –
CCc1nc(NC(c2ccccc2)c2ccco2)c2cnn(C)c2n1 (stereo not given) | – | · | · | · | ·
CCCCCCCCCCS(=O)(=O)N/N=C/c1ccccc1[N+](=O)[O-] | – | · | · | · | ·
Cc1ccc(NC(=O)Cn2sc3nc(C)cc(C)c3c2=O)c(Cl)c1 | 2µM | – | – | – | –
O=C1c2cccc3c([N+](=O)[O-])ccc(c23)C(=O)N1c1ccccn1 | – | · | – | 14µM | –
CCOc1ccc(Cl)cc1/C=C1/C(=O)ON=C1C | ? | – | – | – | –
O=C(NNc1nc2ccccc2s1)c1ccc(F)cc1 | – | – | – | – | –
COc1ccc(-c2csc(N(C)C(=O)c3ccco3)n2)cc1 | – | – | – | – | –
COc1ccc(C2c3ccc4ccccc4c3Oc3ncn(CCCO)c(=N)c32)cc1OC (stereo not given) | – | ? | – | ? | 11µM
Cc1c(C#N)c(NC(=O)CCl)n(Cc2cccs2)c1C | – | · | – | ? | 13µM

Compound activity deposited in PubChem by National Center for Advancing Translational Sciences (NCATS).
